PubChem BioAssay (NCATS)
Inconclusive results are not listed. Entries that show only a call come without a potency. Active and inactive are the calls of the source. Calls follow the shape of the dose curve; as a rule, active = well fitted inhibition curve with a large enough effect; inconclusive = small, poorly fitted or top-dose-only effect; inactive = flat fitted curve, though single readings scatter.

tested on: CP203; test: qHTS profiling for inhibitors of Plasmodium falciparum proliferation (AID 504749); also: nearly all actives have a fitted effect of over 60% in size; settings: P. falciparum in erythrocytes, SYBR Green DNA, 72 h; series mostly up to 28.7 µM
Text: NIH National Institute of Allergy and Infectious Diseases [NIAID] NIH Chemical Genomics Center [NCGC] MLPCN Grant: None Assay Provider: Xinzhuan Su, NIAID NCGC Assay Overview: Plasmodium falciparum is a virulent malarial parasite that kills 1-2 million people worldwide each year. Transmitted by mosquitoes, the sporozoite form of the parasite enters the blood stream to infect hepatocytes, where they become merozoites that infect red blood cells (erythrocytes). Within erythrocytes, merozoites begin a […] cycle of growth and division, after which the parasite is released to infect new red blood cells. Gametocytes, which form within erythrocytes as well, circulate in the bloodstream and are ingested by the mosquito, thereby completing the life cycle. To profile malarial isolates for differential chemical responses and to identify inhibitors of malarial growth, an assay that measures P. falciparum growth and replication within erythrocytes was employed. This assay uses a DNA binding fluorescent dye (SYBR Green) to detect parasite DNA following cell lysis. Because mature erythrocytes lack DNA, only Plasmodium-derived DNA is detected.
NCGC Assay Protocol Summary: The SYBR Green viability assay was adapted from a method described previously (Plouffe et al., 2008). For screening 3 ul culture medium was dispensed into 1536 well black clear bottom plates (Aurora Biotechnologies) using a Multidrop Combi (Thermo Fisher Scientific Inc.), 23 nL compounds in DMSO were added by a pin tool (Kalypsys), and 5 ul of erythrocytes infected with P. falciparum (0.3% parasitemia, 2.5% hematocrit final concentration) were added. The plates were incubated at 37 C in a humidified incubator in 5% CO2 for 72 h, and 2 ul lysis buffer (20 mM Tris HCl, 10 mM EDTA, 0.16% saponin, 1.6% triton X, 10X SYBR Green I supplied as 10,000X […] by Invitrogen) was added to each well. The plates were mixed for 25 sec with gentle shaking and incubated overnight at room temperature in the dark. The following morning, fluorescence intensity at 485(14) nm excitation and 535(25) nm emission wavelengths was measured on an EnVision (Perkin Elmer) plate reader. Plate reads were normalized relative to the control inhibitor (0.29 uM artemisinin) and vehicle (DMSO) wells present on each plate and then corrected by an algorithm using vehicle-only control plates at the beginning and end of the compound plate stack.
Potency is read from the fitted curve at half-maximal effect.

| Compound | Potency |
| --- | --- |
| CN(C)CCc1ccc(O)cc1 | inactive |
| CCOC(=O)C1(c2ccccc2)CCN(CCC(C#N)(c2ccccc2)c2ccccc2)CC1 | 4.78 µM (active) |
| Clc1cccc(N2CCNCC2)c1 | inactive |
| Cc1ncc(CNC(=O)N(CCCl)N=O)c(N)n1 | inactive |
| COc1ccc(C(=O)c2c(C)n(CCN3CCOCC3)c3ccccc23)cc1 | inactive |
| CC(=O)Nc1cc([As](=O)(O)O)ccc1O | inactive |
| c1ccc(C2CC2)c(OCC2=NCCN2)c1 | inactive |
| Cc1ccc(S(=O)(=O)N[C@@H](CCCCN)C(=O)CCl)cc1 | inactive |
| Nc1ccncc1 | inactive |
| N#CC(C#N)=Cc1ccc(O)c(O)c1 | inactive |
| O=C1NCN(c2ccccc2)C12CCN(CC1COc3ccccc3O1)CC2 (stereo not given) | inactive |
| O=c1[nH]c2ccccc2n1C1CCN(CCCC(c2ccc(F)cc2)c2ccc(F)cc2)CC1 | inactive |
| C[C@]12C/C(=C/O)C(=O)C[C@@H]1CC[C@@H]1[C@@H]2CC[C@@]2(C)[C@H]1CC[C@]2(C)O | inactive |
| CCC(C(N)=O)N1CCCC1=O (stereo not given) | inactive |
| Oc1cc(Cl)ccc1Oc1ccc(Cl)cc1Cl | 15.1 µM (active) |
| CC(=O)[C@H]1CC[C@H]2[C@@H]3CC[C@H]4C[C@H](O)CC[C@]4(C)[C@H]3C(=O)C[C@]12C | inactive |
| CC[N+]1(C)CCCC(OC(=O)C(O)(c2ccccc2)c2ccccc2)C1 (stereo not given) | inactive |
| CC1OC(C)OC(C)O1 (stereo not given) | inactive |
| O=C(O)c1ccc2[nH]cc(CCCCN3CC=C(c4ccccc4)CC3)c2c1 | inactive |
| OCCOc1ccccc1 | inactive |

| Compound | Potency |
| --- | --- |
| CC[N+](CC)(CC)CC | inactive |
| NCCc1cc(O)c(O)cc1O | inactive |
| NN=C(N)N | inactive |
| CN1CCN(C(=O)O[C@H]2c3nccnc3C(=O)N2c2ccc(Cl)cn2)CC1 | inactive |
| C=C(C)[C@H]1Cc2c(ccc3c2O[C@@H]2COc4cc(OC)c(OC)cc4[C@@H]2C3=O)O1 | inactive |
| Fc1ccc(C(OCCN2CCN(CCCc3ccccc3)CC2)c2ccc(F)cc2)cc1 | 12 µM (active) |
| CCN(C(C)=O)c1cccc(-c2ccnc3c(C#N)cnn23)c1 | inactive |
| CC(C)=CC1C(C(=O)OCc2cccc(Oc3ccccc3)c2)C1(C)C (stereo not given) | inactive |
| Cn1c(CCCC(=O)O)nc2cc(N(CCCl)CCCl)ccc21 | inactive |
| Oc1ccccc1-c1ccccc1 | inactive |
| NCC1(CC(=O)O)CCCCC1 | inactive |
| O=C(NC(O)C(Cl)(Cl)Cl)NC(O)C(Cl)(Cl)Cl (stereo not given) | inactive |
| CC1NCCOC1c1ccccc1 (stereo not given) | inactive |
| Oc1ccc(Cl)cc1Cc1ccccc1 | 16.9 µM (active) |
| NP(N)(=O)NC(=O)c1ccc(F)cc1 | inactive |
| CC(C)(C)CC(C)(C)c1ccc(O)cc1 | inactive |
| CCCC(C)(COC(N)=O)COC(=O)NC(C)C (stereo not given) | inactive |
| CC(C)CC(N(C)C)C1(c2ccc(Cl)cc2)CCC1 (stereo not given) | inactive |
| C=C1CC[C@@]2(O)[C@H]3Cc4ccc(O)c5c4[C@@]2(CCN3CC2CC2)[C@H]1O5 | inactive |
| Cc1ccc(-c2nc3ccc(C)cn3c2CC(=O)N(C)C)cc1 | inactive |
